About 20 (0.3%) of roughly 6,700 compounds were called active. What follows is part of a selection rich in actives, with near analogues and random picks from the rest. Unmarked numbers belong to inactive results.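 The calls were made as follows: active = mean percent activation in the counterscreen above 29.09%; inactive = the rest.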
What follows are molecules tested against Glucose-dependent insulinotropic receptor (Homo sapiens) (UniProt Q8TDV5) (assay: off-target GPR119 activation – cell-based, PathHunter beta-arrestin, luminescence, triplicate, counter-screen for GPR151 activator project (AID 1508611)). Settings: GPR119 PathHunter beta-arrestin cells, 90 min, at 11.2 µM, hits give high values, 0 = compound-well median, 100 = enzyme-acceptor control.
Glucose-dependent insulinotropic receptor (Homo sapiens), sequence (Q8TDV5 whole entry, looked up): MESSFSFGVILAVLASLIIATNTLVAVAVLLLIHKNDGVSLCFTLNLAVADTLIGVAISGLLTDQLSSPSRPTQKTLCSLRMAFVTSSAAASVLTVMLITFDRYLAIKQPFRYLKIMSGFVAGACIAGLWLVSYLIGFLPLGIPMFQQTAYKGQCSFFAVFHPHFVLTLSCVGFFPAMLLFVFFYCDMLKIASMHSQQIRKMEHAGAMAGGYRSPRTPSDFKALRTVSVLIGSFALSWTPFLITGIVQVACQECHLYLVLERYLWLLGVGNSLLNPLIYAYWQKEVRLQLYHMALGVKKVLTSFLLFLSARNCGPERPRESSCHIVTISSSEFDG
`Cc1ccc2cc(C#N)c(SCCO)nc2c1` showed an activation of -5.53%. For `O=C(c1cc([N+](=O)[O-])ccc1NC1CCCCC1)N1CCOCC1`, the activation was -18.9%. Work on `CCOC(=O)Cc1coc(NC(=O)c2ccc(Cl)cc2)n1` yielded an activation of 16.4%. `COc1ccccc1C1C(C(N)=O)=C(C)Nc2nc(CCCO)nn21` (stereo not given) gave an activation of -6.42%. `CC(/C=N\NC(=O)CSc1nc(C)cc(C)n1)=C\c1ccccc1` was tested, and the activation was -12.7%. `CCN1CCCC1CNc1nc(=S)[nH]c2ccccc12` (stereo not given) was tested, and the activation was -5.74%. With `O=C(CSc1ccc(F)cc1)Nc1cccc2ccccc12` the activation was -0.98%. `CC(C)CCSc1nc2c(c(=O)n1Cc1ccco1)C1(CCCCC1)Cc1ccccc1-2` gave an activation of -4.2%. `CCCOC(=O)C1=C(C)NC(=O)NC1c1ccc(Br)cc1` (stereo not given) gave an activation of -8.21%. For `CCOc1ccccc1-c1cc(C(=O)N2CCOCC2)c2ccccc2n1`, the activation was -4.4%. Molecule `COc1ccc(C2=NN(C(=O)c3cc(OC)c(OC)c(OC)c3)C(c3ccc(Cl)cc3)C2)cc1OC` (stereo not given) has an activation of 10.6%. `O=C(COc1ccc(Br)cc1CO)NCC(F)(F)F` showed an activation of 5.45%. For `CC(C)N1CCc2c(sc(NC(=O)Cc3ccccc3)c2C#N)C1`, the activation was -3.52%. Work on `CSc1ncc(C(=O)NCCc2c[nH]c3ccccc23)c(C)n1` yielded an activation of -0.1%. For `O=C(C(Cc1ccccc1)N1C(=O)C2C3c4ccccc4C(c4ccccc43)C2C1=O)N1CCOCC1` (stereo not given), the activation was 7.72%. Molecule `O=C(COc1ccc([N+](=O)[O-])cc1)Nc1ccc2oc(-c3cccc(F)c3)nc2c1` has an activation of -7.11%. `COc1ccc(N2C(=O)C(Cl)=C(Nc3ccc(C)cc3)C2=O)cc1` gave an activation of 9.02%. `CCOC(=O)c1cccc(NC(=O)/C=C/c2ccccc2)c1` was tested, and the activation was 2.43%. `O=C(CCc1nnc(CCCCc2ccccc2)o1)N1CCC(N2CCSCC2)CC1` gave an activation of 0.58%. With `CN1CC(=O)N2CCN(C(=O)OCc3ccccc3)C[C@@H]2C1=O` the activation was 1.78%. `CCCOC1(C(F)(F)F)NC(=O)N(c2ccc(C(C)C)cc2)C1=O` (stereo not given) gave an activation of -7.99%. Work on `COc1ccc(NC(=S)N2CCN(S(=O)(=O)c3ccc(F)cc3)CC2)c(OC)c1` yielded an activation of -3.67%. `COCCNC(=S)N1CCN(c2ccccc2OC)CC1` gave an activation of -11.2%. `CCOC(=O)c1ccc2nc(NC(=O)CSc3nc4ccccc4[nH]3)sc2c1` showed an activation of 6.61%. For `Cc1cc(CN(C)Cc2ccc(OCC(O)CN(C)Cc3ccccc3)cc2)n[nH]1` (stereo not given), the activation was -0.59%. With `COc1cccc(-c2nnc(NC(=O)CSc3ccccc3)o2)c1` the activation was 6.53%. For `O=C(CN1C(=O)c2ccccc2C1=O)NC(c1ccccc1)c1ccc(Br)cc1` (stereo not given), the activation was -12.4%. Molecule `O=CN1CCN(CCC(=O)Nc2ccccc2)CC1` has an activation of -6.54%. `O=C(CC1C(=O)NCCN1C(=O)c1ccc([N+](=O)[O-])cc1)Nc1cccc(Cl)c1` (stereo not given) was tested, and the activation was 8.78%. `CC(C)c1ccc(Nc2nccn3c(-c4cccc(CO)c4)cnc23)cc1` was tested, and the activation was 15.7%. In the case of `COC(=O)[C@@H]1CC[C@H](C)[C@@H](c2ccc(C)cc2)N1C(=O)c1ccc(/C=N/O[C@H](C)c2cn([C@@H]3COC[C@H]3O)nn2)cc1`, the activation is reported as -5.11%. `CCOc1cc2c(cc1OCC)C(c1ccc3ccccc3c1)NCC2` (stereo not given) was tested, and the activation was -1.89%. `COc1ccc(C2(C)NC(=O)N(CC(=O)Nc3ccc4ccccc4c3)C2=O)cc1` (stereo not given) showed an activation of 5.1%. `CN1C(=O)c2ccc(N3C(=O)c4cccc([N+](=O)[O-])c4C3=O)cc2C1=O` was tested, and the activation was -8.76%. Work on `COc1cccc(C2SCC(=O)N2c2cccc(C)c2)c1OC` (stereo not given) yielded an activation of 13.2%. Molecule `CCOc1ccc(NC(=O)COc2cccc(C)c2C)cc1` has an activation of 6%. Work on `COc1ccc(-c2noc(N3CCC(C(=O)NCCCN4CCN(C)CC4)CC3)n2)cc1` yielded an activation of 3.82%. `O=C(Nc1ccc(NC(=O)c2cccc3c(Br)cccc23)cc1)c1ccco1` showed an activation of 16.8%. `O=C(c1ccccc1)N1CCCCC(Sc2ncnc3sc4c(c23)CCCC4)C1=O` (stereo not given) showed an activation of 0.65%. `COc1cccc(C(=O)NC(=S)Nc2ccc(OC)cc2OC)c1` gave an activation of 5.05%. In the case of `Cc1ccc(-c2nnc(N3CCOCC3)c3ccccc23)cc1S(=O)(=O)N1CCN(C)CC1`, the activation is reported as -11.5%. For `COCCN1C(=O)CC(CC(=O)NCc2nc3ccccc3[nH]2)(c2ccccc2C)C1=O` (stereo not given), the activation was 3.87%. `O=C(Nc1cccc(N2CCC(NCc3ccon3)CC2)c1)c1cccnc1` showed an activation of 18.2%. `O=C(CCc1ccccc1)Nc1cccc(C(=O)N2CCOCC2)c1` showed an activation of -6.29%. With `O=C(CC12CC3CC(CC(C3)C1)C2)Nc1ccc2oc(=O)ccc2c1` the activation was -8.76%. With `Cc1ccc(C(C)C)c(OCCCn2ccnc2)c1` the activation was 0.47%. With `CCC(C)Nc1nc2c(c(=O)[nH]c(=O)n2C)n1CC(O)COC(C)C` (stereo not given) the activation was -3.29%. `COCC(=O)Nc1c(I)c(C(=O)NCC(O)CO)c(I)c(C(=O)N(C)CC(O)CO)c1I` (stereo not given) was tested, and the activation was -9.51%. For `COc1ccc(C(=O)Nc2sc3c(c2C(N)=O)CCCC3)cc1`, the activation was -10%. Molecule `CC(C)C(=O)NNS(=O)(=O)c1ccc([N+](=O)[O-])cc1` has an activation of 0.04%. In the case of `CC12CCC(C(=O)Nc3ncc(Cl)cc3Cl)(CC1=O)C2(C)C` (stereo not given), the activation is reported as -5.44%. `COc1ccccc1C1CCCN1C(=O)C1CCN(c2nc(C)c3ccccc3n2)CC1` (stereo not given) showed an activation of 0.39%. `COC(=O)CN1C=C(C(=O)OC)C(c2ccc(OC)c(O)c2)C(C(=O)OC)=C1` gave an activation of 20.6%. `CCN(CC)C(=O)C1CCCN(c2cccc(C(=O)NCCc3ccc(OC)cc3)n2)C1` (stereo not given) was tested, and the activation was -12.6%. With `CCCn1ncc(CN2CCCC(N3CCC(CO)CC3)C2)c1C` (stereo not given) the activation was 1.74%. `CC(C(=O)NCCN1CCOCC1)n1c2ccccc2c2cn[nH]c(=O)c21` (stereo not given) showed an activation of 5.53%. In the case of `CCc1ccc(-n2c(C)c(C)n3c4c(=O)n(CC)c(=O)n(C)c4nc23)cc1`, the activation is reported as -2.08%. Work on `CO[C@@H]1COC(=O)[C@@H](C)COC(=O)[C@H](C)NC(=O)C/C=C/[C@H]1C` yielded an activation of 10.4%. With `Cc1ccccc1C(=O)NCc1nc(-c2ccc(Cl)cc2)no1` the activation was 10.3%. `CCc1nnc2n1N(C(C)=O)C(c1ccc3c(c1)CCCC3)=C(C(C)=O)S2` was tested, and the activation was 3.36%. `COCCn1c(C)cc(C(=O)CSc2nnc(-c3ccccc3)o2)c1C` showed an activation of 0.76%. Work on `COc1ccc(OC)c(NC(=S)Nc2ccccn2)c1` yielded an activation of -19.3%. `CC(=O)Nc1nc(C(=O)Nc2nc(-c3sc(C)nc3C)cs2)cs1` was tested, and the activation was 13.5%. Molecule `O=C(NCc1ccsc1)c1ccc(-n2cccc2)cc1` has an activation of -3.28%. In the case of `O=S(=O)(c1ccc(F)cc1)N1CCN(CCCc2ccccc2)CC1`, the activation is reported as 15.2%. In the case of `N#Cc1ccc(N2CCN(CCCNC(=O)Nc3ccccc3)CC2)cc1`, the activation is reported as -8.24%. Molecule `CN(CC(=O)Nc1cccc2c1CCCC2)S(=O)(=O)c1ccc(Cl)cc1` has an activation of -16%. Molecule `CC(=O)c1cccc(-c2nc(Nc3ccc(Oc4ccccc4)cc3)c3ncn(-c4ccsc4)c3n2)c1` has an activation of 1.29%. `C=CCNC(=O)C(=O)NCC1OCCCN1S(=O)(=O)c1ccccc1` (stereo not given) gave an activation of -6.88%. Work on `CC(C)CNc1nc2c(c(=O)[nH]c(=O)n2C)n1CC(C)O` (stereo not given) yielded an activation of 5.13%. For `Cc1ccc(NC(=O)c2cccc(N(C)C)c2)cc1NC(=O)c1ccc(O)cc1`, the activation was -0.12%. Molecule `CCN(CC)c1nc(Nc2ccccc2)nc(Nc2ccccc2)n1` has an activation of 5.68%. Molecule `OCCC1CN(Cc2ccc3cc(F)ccc3n2)CCN1C1CCCC1` (stereo not given) has an activation of 11.7%. Work on `CCOC(=O)c1cccc(NC(=O)CCCOc2ccc(OC)cc2)c1` yielded an activation of -2.39%. `CC(=O)c1c(C)[nH]c(C(=O)N2CCN(c3ccc(Cl)cc3)CC2)c1C` showed an activation of 2.38%. For `CCOC(=O)C1=C(CC)OC(N)=C(C#N)C1c1ccc(C(F)(F)F)cc1` (stereo not given), the activation was -9.1%. In the case of `O=C(CC1C(=O)NCCN1Cc1ccc2ccccc2c1)NCCCn1cccn1` (stereo not given), the activation is reported as 1.24%. `COc1ccc(OC)c(/C=N/n2nnnc2N)c1` showed an activation of -3.22%. `O=C(NCc1nnc(SCC(=O)N2N=C(c3cccs3)CC2c2ccc(F)cc2)n1Cc1ccccc1)c1cccc(F)c1` (stereo not given) gave an activation of -10.8%. `COc1ccc(C(=O)Cc2cc3ccccc3oc2=O)c(OC)c1` was tested, and the activation was -8.7%. Molecule `Cc1[nH][nH]c(=O)c1C(c1ccc(-c2ccc(F)cc2[N+](=O)[O-])o1)c1c(C)[nH][nH]c1=O` has an activation of 9%. In the case of `O=C(O)/C=C/c1ccccc1Cl`, the activation is reported as -5.81%. `CCN1/C(=C/c2ccc3cc(C)ccc3[n+]2CC)Sc2ccc(-c3ccccc3)cc21` showed an activation of 0.91%. `c1cncc(Nc2nc(NC3CC3)c3ncn(C4CCCCC4)c3n2)c1` showed an activation of -7.65%. With `C/C(=N/N1CCN(Cc2ccc(C)cc2C)CC1)c1ccc([N+](=O)[O-])cc1` the activation was -0.84%. In the case of `C[C@H]1Cc2c(COc3ccccc3)nc3c(c2CO1)CN(C(=O)NCc1ccco1)CC3`, the activation is reported as 9.06%. For `CC(C)(C)C1(O)CCN2C[C@H]3c4ccccc4CCc4cccc(c43)[C@@H]2C1` (stereo not given in full), the activation was 2.66%. `CCSc1nc2sccn2c(=O)c1C(=O)NC(Cc1ccccn1)C(F)(F)F` (stereo not given) showed an activation of -3.52%. With `O=C(CN1C(=O)CCC1=O)Nc1ccc(S(=O)(=O)N2CCOCC2)cc1` the activation was 9.75%. With `Cc1ccc(S(=O)(=O)Cn2nnnc2CN2CCN(c3ccccc3F)CC2)cc1` the activation was 8.39%. `Clc1ccccc1C1C=C(c2ccc(I)cc2)Nc2nnnn21` (stereo not given) was tested, and the activation was -6.17%. `COC(=O)NNC(=S)Nc1cc(S(=O)(=O)N(C)C)ccc1C` was tested, and the activation was -12.9%. Molecule `CCOc1ccc(/C=C2N=C(/C=C/c3cccc(Cl)c3Cl)OC\2=O)cc1` has an activation of 0.65%. With `O=C(Cn1c(=O)n(Cc2cccs2)c(=O)c2cccnc21)Nc1ccc(F)cc1` the activation was -1.72%. In the case of `COc1ccc(OC)c(NC(=O)CSc2nnc3[nH]c(=O)c(C)c(C)n23)c1`, the activation is reported as 3.38%.

Reference: PubChem BioAssay AID1508611 (The Scripps Research Institute Molecular Screening Center, 2020)
